The values that follow come from PubChem BioAssay (EPA / NIEHS).

As a reminder, the AC50 is the concentration giving half of the maximal activity seen.

Inconclusive results are not listed. The source made the active and inactive calls. Rule for the calls: active = hit-call score of the fitted dose curve at least 0.9, where 1 is the maximum; inconclusive = response in the unintended direction; inactive = score below 0.9.

The target of assay [1] is human CYP4F12, CYP4F12 (gene 66002) (UniProt Q9HCS2). The assay can be described thus: NVS_ADME_hCYP4F12: NovaScreen (NVS) CYP450-related Enzyme Activity (ADME) Assay for human CYP4F12 (AID 2283111). An outline of the steps:
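Cell-free fluorescence assay of recombinant human CYP4F12 activity on a specific substrate, read 0.5 h after dosing. Primary screen in duplicate at 10 uM, then concentration series for actives; loss of signal fitted against acetonitrile negative control.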

The target of assay [2] is human AMP-activated Protein Kinase, alpha 1 (AMPKa1), PRKAA1 (gene 5562) (UniProt Q13131). In words: NVS_ENZ_hAMPKa1: NovaScreen (NVS) Enzymatic Assay for human AMP-activated Protein Kinase, alpha 1 (AMPKa1) (AID 2283130). An outline of the steps: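 Recombinant human AMPKα1 activity was measured cell-free by fluorescent substrate conversion with electrophoretic mobility-shift separation, 1 h after dosing. Duplicate single-point screening was at 25 uM; actives (≥30% inhibition) were retested in concentration-response up to 50 uM.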
Chain of human AMP-activated Protein Kinase, alpha 1 (AMPKa1), PRKAA1 (gene 5562) (Q13131 whole entry, looked up): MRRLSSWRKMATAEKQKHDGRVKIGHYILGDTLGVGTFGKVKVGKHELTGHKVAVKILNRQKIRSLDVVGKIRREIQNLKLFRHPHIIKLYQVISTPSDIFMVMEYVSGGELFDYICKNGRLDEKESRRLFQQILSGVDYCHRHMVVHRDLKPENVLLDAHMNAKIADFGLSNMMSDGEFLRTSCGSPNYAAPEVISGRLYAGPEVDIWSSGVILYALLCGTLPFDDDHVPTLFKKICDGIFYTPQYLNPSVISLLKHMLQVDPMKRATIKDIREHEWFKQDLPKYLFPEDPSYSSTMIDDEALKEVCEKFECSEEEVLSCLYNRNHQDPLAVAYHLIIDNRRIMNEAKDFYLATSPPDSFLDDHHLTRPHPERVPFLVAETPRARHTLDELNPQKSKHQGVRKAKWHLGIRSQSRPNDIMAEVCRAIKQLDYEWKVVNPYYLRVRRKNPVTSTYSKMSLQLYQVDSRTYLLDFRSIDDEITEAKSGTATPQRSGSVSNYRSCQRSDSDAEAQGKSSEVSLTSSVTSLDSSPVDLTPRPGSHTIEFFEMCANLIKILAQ

The target in assay [3] is human Caspase 5 (CASP5), CASP5 (gene 838) (UniProt P51878). In words: NVS_ENZ_hCASP5: NovaScreen (NVS) Enzymatic Assay for human Caspase 5 (CASP5) (AID 2283137). An outline of the steps:
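Recombinant human caspase 5 expressed in E. coli, fluorogenic substrate, fluorescence read 2 h after dosing. Single-point 25 uM duplicate screen, then concentration-response to maximum 50 uM for actives; DMSO baseline.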

Assay [4] deals with human Acid Phosphatase 1 (ACP1), ACP1 (gene 52) (UniProt P24666). The assay can be described thus: NVS_ENZ_hACP1: NovaScreen (NVS) Enzymatic Assay for human Acid Phosphatase 1 (ACP1) (AID 2283136). On the procedure:
NVS_ENZ_hACP1 is a biochemical, single-readout assay that uses extracted gene-proteins from SF9 in a cell-free assay. Measurements were taken 1.5 hours after chemical dosing in a 384-well plate.NVS_ENZ_hACP1 is one of one assay component(s) measured or calculated from the NVS_ENZ_hACP1 assay. It is designed to make measurements of enzyme activity, a form of enzyme reporter, as detected with fluorescence intensity signals by Fluorescence and electrophoretic mobility shift technology.Data from the assay component NVS_ENZ_hACP1 was analyzed into 1 assay endpoint. This assay endpoint, NVS_ENZ_hACP1, was analyzed in the positive analysis fitting direction relative to DMSO as the negative control and baseline of activity. Using a type of enzyme reporter, loss-of-signal activity can be used to understand changes in the enzymatic activity as they relate to the gene ACP1. Furthermore, this assay endpoint can be referred to as a primary readout, because this assay has produced multiple assay endpoints where this one serves a enzymatic activity function. To generalize the intended target to other relatable targets, this assay endpoint is annotated to the phosphatase intended target family, where the subfamily is acid phosphatase. […]

Assay [5] addresses human Caspase 2 (CASP2), CASP2 (gene 835) (UniProt P42575). In words: NVS_ENZ_hCASP2: NovaScreen (NVS) Enzymatic Assay for human Caspase 2 (CASP2) (AID 2283135). In a few lines:
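E. coli-expressed enzyme in a cell-free protease assay, fluorescence read 1 h after dosing. Compounds at 25 uM in duplicate, with concentration-response up to 50 uM for hits; loss of signal against DMSO baseline.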

The target in the next assay is Caspase-1 (Homo sapiens) (UniProt P29466). In words: NVS_ENZ_hCASP1: NovaScreen (NVS) Enzymatic Assay for human Caspase 1 (CASP1) (AID 2283132). An outline of the steps: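 Cell-free enzymatic assay with E. coli-expressed recombinant protein; fluorescence intensity read 1 hour after dosing. Single-concentration duplicate screen at 25 uM, then concentration-response up to 50 uM; activity fitted relative to DMSO, loss of signal meaning inhibition.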
Chain of Caspase-1 (Homo sapiens) (P29466 whole entry, looked up): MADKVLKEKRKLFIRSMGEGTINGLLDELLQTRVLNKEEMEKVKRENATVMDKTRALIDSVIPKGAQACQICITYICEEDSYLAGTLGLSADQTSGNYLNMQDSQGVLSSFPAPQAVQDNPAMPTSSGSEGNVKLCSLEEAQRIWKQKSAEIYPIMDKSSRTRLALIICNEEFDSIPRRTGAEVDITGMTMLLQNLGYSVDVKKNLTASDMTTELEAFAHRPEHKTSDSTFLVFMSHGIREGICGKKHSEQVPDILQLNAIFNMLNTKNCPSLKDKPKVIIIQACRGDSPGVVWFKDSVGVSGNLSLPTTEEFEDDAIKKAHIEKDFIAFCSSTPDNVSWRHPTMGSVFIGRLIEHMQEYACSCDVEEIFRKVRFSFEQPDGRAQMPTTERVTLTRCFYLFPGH

Chain of human Caspase 2 (CASP2), CASP2 (gene 835) (P42575 whole entry, looked up): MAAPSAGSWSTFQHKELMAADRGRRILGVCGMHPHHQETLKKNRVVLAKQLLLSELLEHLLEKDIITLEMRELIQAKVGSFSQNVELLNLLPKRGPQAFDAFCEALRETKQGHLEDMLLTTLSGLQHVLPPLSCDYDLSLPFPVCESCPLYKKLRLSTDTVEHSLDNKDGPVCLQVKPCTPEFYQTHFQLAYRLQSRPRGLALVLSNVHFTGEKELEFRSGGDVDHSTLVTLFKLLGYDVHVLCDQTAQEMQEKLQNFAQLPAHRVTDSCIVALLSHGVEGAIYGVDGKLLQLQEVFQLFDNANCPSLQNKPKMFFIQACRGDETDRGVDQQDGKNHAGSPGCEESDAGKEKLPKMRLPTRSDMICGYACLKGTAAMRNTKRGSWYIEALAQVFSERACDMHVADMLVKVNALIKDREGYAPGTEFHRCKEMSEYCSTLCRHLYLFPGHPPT
Chain of human Acid Phosphatase 1 (ACP1), ACP1 (gene 52) (P24666 whole entry, looked up): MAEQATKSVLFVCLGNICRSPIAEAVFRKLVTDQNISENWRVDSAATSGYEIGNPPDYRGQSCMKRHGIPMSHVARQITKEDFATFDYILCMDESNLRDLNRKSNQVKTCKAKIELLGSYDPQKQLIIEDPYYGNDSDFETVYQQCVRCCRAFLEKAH
Chain of human CYP4F12, CYP4F12 (gene 66002) (Q9HCS2 whole entry, looked up): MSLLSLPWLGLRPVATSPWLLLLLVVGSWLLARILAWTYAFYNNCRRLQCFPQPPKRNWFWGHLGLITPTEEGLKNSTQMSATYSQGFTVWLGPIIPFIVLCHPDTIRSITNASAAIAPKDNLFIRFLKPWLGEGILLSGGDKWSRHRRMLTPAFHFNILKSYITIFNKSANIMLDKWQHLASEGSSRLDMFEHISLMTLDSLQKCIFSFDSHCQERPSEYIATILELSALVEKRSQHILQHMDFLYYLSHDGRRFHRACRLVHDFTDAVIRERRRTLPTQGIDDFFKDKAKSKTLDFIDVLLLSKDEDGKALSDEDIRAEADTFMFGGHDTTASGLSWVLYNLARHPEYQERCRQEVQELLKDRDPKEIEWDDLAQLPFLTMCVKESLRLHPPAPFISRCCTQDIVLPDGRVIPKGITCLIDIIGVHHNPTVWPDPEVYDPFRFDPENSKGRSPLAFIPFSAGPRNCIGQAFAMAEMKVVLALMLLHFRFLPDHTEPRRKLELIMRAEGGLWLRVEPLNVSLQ
Chain of human Caspase 5 (CASP5), CASP5 (gene 838) (P51878 whole entry, looked up): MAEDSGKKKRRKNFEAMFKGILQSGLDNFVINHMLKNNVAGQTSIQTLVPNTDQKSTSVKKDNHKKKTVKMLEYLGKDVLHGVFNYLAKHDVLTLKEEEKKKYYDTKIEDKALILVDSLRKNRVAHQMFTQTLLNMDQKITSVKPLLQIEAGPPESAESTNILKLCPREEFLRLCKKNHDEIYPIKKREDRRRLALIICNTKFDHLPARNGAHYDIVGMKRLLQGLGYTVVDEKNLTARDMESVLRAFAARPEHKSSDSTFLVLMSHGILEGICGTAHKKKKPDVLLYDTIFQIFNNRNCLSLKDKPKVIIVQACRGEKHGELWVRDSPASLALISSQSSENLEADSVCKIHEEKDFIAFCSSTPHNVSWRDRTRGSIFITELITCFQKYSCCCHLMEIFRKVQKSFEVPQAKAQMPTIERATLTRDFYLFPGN

With `Nc1ccc(N=Nc2ccccc2)cc1`, the result in assay [1] was inactive.
In the case of `Oc1ccc2ccc3cccc4ccc1c2c34`, the AC50 in assay [2] was 6.02 µM (active); in assay [3], 5.32 µM (active).
Take `CCNS(=O)(=O)C(F)(F)C(F)(F)C(F)(F)C(F)(F)C(F)(F)C(F)(F)C(F)(F)C(F)(F)F`: the compound was classed as inactive in assay [2] and in assay [4].
As to `[Cl-].[Cl-].[Hg+2]`, the compound was called inactive in assay [5].
As to `Cc1ccc(N=C=O)cc1N=C=O`, the AC50 in the assay with Caspase-1 (Homo sapiens) was 25 µM (active). In assay [5], the compound was called inactive.
For `CN(C)[C@@H]1C(=O)C(C(N)=O)=C(O)[C@@]2(O)C(=O)C3=C(O)c4c(O)cccc4[C@@](C)(O)[C@H]3C[C@@H]12`, in the assay with Caspase-1 (Homo sapiens), the compound was classed as inactive.
As for `CCCCCCCCOC(=O)c1ccc(C(=O)OCCCCCCCC)c(C(=O)OCCCCCCCC)c1`, the compound was called inactive in assay [5].
Consider `CCN(CC)N=O`, for which, in assay [4], the outcome was inactive.
